The text below walks through data of PubChem BioAssay (NCATS).

Results filed as inconclusive are left out. Where a call stands in place of a potency, no number is given. Some structures have more than one record in an assay (separate samples or runs), and their calls can disagree. The source made the active and inactive calls. Calls follow the shape of the dose curve; as a rule, active = well fitted inhibition curve with a large enough effect in the signal ratio, with a control signal flat (not every such curve was filed as active); inconclusive = small, poorly fitted or top-dose-only effect, or effect the other way, or a change in a side signal; inactive = flat fitted curve, though single readings scatter; the % refers to the signal ratio.

In this assay the target is Glucocorticoid receptor (Homo sapiens) (UniProt P04150). Nature of the assay: qHTS assay for small molecule antagonists of glucocorticoid receptor signaling (AID 588533). To be noted: HeLa MMTV-bla, GRE beta-lactamase ratio, antagonist mode, 18 h; series mostly up to 76.8 µM. An excerpt: NIH Chemical Genomics Center [NCGC] U.S. Environmental Protection Agency [EPA] National Institutes of Environmental Health Sciences [NIEHS] National Toxicology Program [NTP] NCGC Assay Overview The Glucocorticoid receptor (GR), a nuclear receptor subfamily member and its natural ligands includes […] etc. The GR is a validated drug target for inflammation. GR ligands such as dexamethasone are clinically available as anti-inflammatory drugs. Glucocorticoids implicate a role in carbohydrate, protein and lipid metabolisms and programmed cell death. They are also a component of many chemotherapy regimens for the treatment of leukemias, lymphomas, and myelomas because of their role in the induction of apoptosis.
Sequence of Glucocorticoid receptor (Homo sapiens) (P04150 whole entry, looked up): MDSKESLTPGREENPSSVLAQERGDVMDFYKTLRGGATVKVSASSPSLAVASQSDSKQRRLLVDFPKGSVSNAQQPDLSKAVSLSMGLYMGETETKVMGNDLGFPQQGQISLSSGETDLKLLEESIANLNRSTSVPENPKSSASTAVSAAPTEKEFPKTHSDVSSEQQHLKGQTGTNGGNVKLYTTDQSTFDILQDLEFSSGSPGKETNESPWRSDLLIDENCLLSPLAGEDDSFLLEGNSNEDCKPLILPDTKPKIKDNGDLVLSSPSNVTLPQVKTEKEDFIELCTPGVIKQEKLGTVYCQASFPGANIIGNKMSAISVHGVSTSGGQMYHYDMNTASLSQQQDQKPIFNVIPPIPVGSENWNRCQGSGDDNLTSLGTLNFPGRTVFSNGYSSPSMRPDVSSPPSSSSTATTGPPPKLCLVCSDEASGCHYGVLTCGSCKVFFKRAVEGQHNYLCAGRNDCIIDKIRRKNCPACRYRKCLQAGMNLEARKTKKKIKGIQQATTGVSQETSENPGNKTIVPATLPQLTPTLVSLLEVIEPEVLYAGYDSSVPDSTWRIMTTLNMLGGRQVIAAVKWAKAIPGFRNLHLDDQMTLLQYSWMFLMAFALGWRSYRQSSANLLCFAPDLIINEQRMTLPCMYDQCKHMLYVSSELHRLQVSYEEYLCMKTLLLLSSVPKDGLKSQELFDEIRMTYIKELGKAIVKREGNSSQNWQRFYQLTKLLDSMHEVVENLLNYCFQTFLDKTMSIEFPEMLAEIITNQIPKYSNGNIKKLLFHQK
NCGC Assay Protocol Summary Using a beta-lactamase reporter-gene under control of glucocorticoid response element (GRE), a cell-based assay [CellSensor MMTV-bla HeLa cell line assay developed by Invitrogen] was used to measure GR ligands signaling. CellSensor MMTV-bla HeLa cells were used with assay medium containing 1% charcoal/dextran treated FBS, 0.1 mM NEAA, 1 mM sodium pyruvate and 25mM HEPES. The assay was performed in clear bottom black Greiner 1536-well plates. Library compounds were measured for their ability to inhibit the reporter gene activity. Compounds were screened in a titration series in 1536-well format. […] Data was normalized relative to Dexamethasone control (2 nM, 100%), and DMSO only wells (basal, 0%). Concentration-response titration points for each compound were fitted to the Hill equation yielding concentrations of half-maximal inhibition (IC50) and maximal response (efficacy) values. qHTS protocol for GR beta-lactamase assay in antagonist mode [Step] [Parameter] [Value] [Description] 1. Reagent; 5 uL; 1500 cells/well 2. Incubation; 37 C for 3-5 hrs 3. Compounds; 23 nL; 0.59 nM to 92 uM 4. […] Agonist (Stimulator); 1uL; Dexamethasone at 2 nM (final) concentration 6. Incubation; 37 C for 18 hrs 7. Detection reagent; 1 uL of CCF4-dye 8. Incubation; RT for 2 hrs 9. Detection; Fluorescence; Envision plate reader
(In general: qHTS replaces the single test concentration by a dilution series.)
Take `c1cc2c3c(cccc3c1)CC2`: the Potency entry is “inactive”. The entry for `CC(C)(C#N)N=NC(C)(C)C#N` is “inactive”; for `CCOP(=S)(S)OCC` it is “inactive”; for `O=[As](O)(O)O` it is “inactive”. To `Nc1cccc(Cl)c1Cl` belongs “inactive”; to `CCC(C)(C)c1cc(-n2nc3ccccc3n2)c(O)c(C(C)(C)CC)c1`, “inactive”; to `CC(C)(C)C(=O)[C@H](Oc1ccc(Cl)cc1)n1cncn1`, “inactive”. The entry for `COc1ccc(O)c(C(C)(C)C)c1` is “inactive”; for `COc1nc(C)nc(NC(=O)NS(=O)(=O)c2ccccc2CCC(F)(F)F)n1` it is “inactive”; for `CCSCCSP(=O)(OC)OC` it is “inactive”. In the case of `[CH3][Hg][Cl]`, the Potency was 11.2 µM (active). The entry for `C/C(=N\C(N)=O)N(C)Cc1ccc(Cl)nc1` is “inactive”.

With `CNC(=O)O/N=C/C(C)(C)S(C)(=O)=O`, the Potency result is “inactive”. The entry for `O=[N+]([O-])c1ccc(Oc2ccc(Cl)cc2Cl)cc1` is “inactive”; for `CCCCC(CC)COC(=O)Cl` (stereo not given) it is “inactive”.

For the compound `CCCCOC(=O)[C@@H](C)Oc1ccc(Oc2ccc(C#N)cc2F)cc1`, the Potency result was “inactive”. To `CC(C)COP(=O)(OCC(C)C)OCC(C)C` belongs “inactive”; to `CCCCC(C#N)(Cn1cncn1)c1ccc(Cl)cc1` (stereo not given), “inactive”; to `O=[N+]([O-])c1ccc(Nc2ccccc2)cc1`, “inactive”. Turning to `CCOP(N)(=O)Oc1ccc(SC)c(C)c1` (stereo not given), the Potency result is “inactive”. On to `CCOc1cc(Oc2ccc(C(F)(F)F)cc2Cl)ccc1[N+](=O)[O-]`, for which the Potency entry was “inactive”. The entry for `CC(C)(c1ccccc1)c1cc(-n2nc3ccccc3n2)c(O)c(C(C)(C)c2ccccc2)c1` is “inactive”; for `CCOC(=O)COc1cc(-c2nn(C)c(OC(F)F)c2Cl)c(F)cc1Cl` it is “inactive”. The entry for `CCOP(=S)(OCC)SCCl` is “inactive”; for `CCCCC(CC)CO[N+](=O)[O-]` (stereo not given) it is “inactive”. The entry for `CCOP(=O)(OCC)SCSC(C)(C)C` is “inactive”; for `CCNP(=S)(OC)O/C(C)=C/C(=O)OC(C)C` (stereo not given) it is “inactive”. With `O=C(CCl)c1ccccc1`, the Potency is 39.8 µM (active) and inactive. In the case of `CSc1nnc(C(C)(C)C)c(=O)n1N`, the Potency entry was “inactive”. The entry for `O=C1C=CC(=O)c2ccccc21` is “inactive”; for `Cc1cc(Cl)ccc1OCC(=O)O` it is “inactive”; for `CC(O)CN(CC(C)O)CC(C)O` (stereo not given) it is “inactive”. The entry for `CCC[CH2][Sn]([CH2]CCC)([CH2]CCC)[CH2]CCC` is “inactive”. The entry for `[CH3][Sn]([Cl])([Cl])[Cl]` is “inactive”. As to `CC(C)(C)[C@@H](O)/C(=C\c1ccc(Cl)cc1Cl)n1cncn1`, the Potency entry is “inactive”. To `CCC(C)Nc1c([N+](=O)[O-])cc(C(C)(C)C)cc1[N+](=O)[O-]` (stereo not given) belongs “inactive”; to `COC[C@H](C)N(C(=O)CCl)c1c(C)csc1C`, “inactive”. To `COC(=O)/C=C(\C)OP(=O)(OC)OC` belongs “inactive”; to `Cn1cc(-c2ccccc2)c(=O)c(-c2cccc(C(F)(F)F)c2)c1`, “inactive”; to `CCOP(=O)(NC(C)C)Oc1ccc(S(C)(=O)=O)c(C)c1` (stereo not given), “inactive”.
